Among the data in PubChem BioAssay (NCI) are growth inhibition values, retold here.

This is part of a sample that, as a whole, favours compounds with a hit. Of some 79,000 tested, about 15% had one in any assay. A number with no mark means an inactive call. Calls of active or inactive are those of the source. Cut-off read from the data, not from the text of the source: active = growth inhibition above about 70%; inactive = the rest.

This assay is described as follows: NCI Yeast Anticancer Drug Screen. Data for the sgs1 mgt1 strain (AID 161).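 Note: 0% = growth of cultures given vehicle only.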 As to conditions: S. cerevisiae sgs1 mgt1 strain, at 5.0 µM (retest, dose inferred, filed as 0.5), hits give high values. The method, boiled down:
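Yeast cells carrying a defined DNA-repair defect were exposed to test compounds. Growth inhibition was measured relative to vehicle-treated controls.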
`CCc1ccc(/C(C)=N/NC(N)=S)cc1`: the growth inhibition was 3%. In the case of `CC(C)/C=C1\CCOC1=O` it was 1%; in that of `COc1c(C(=O)/C(=N/Nc2ccccc2)C(C)=O)c(O)c(OC)c2occc12`, -39%; in that of `COc1ccc(CC/C(=N/O)c2ccccc2)cc1`, 8%.

For the molecule `CCOC(=O)C1(C#N)C(c2ccccc2)C1(C#N)C#N` (stereo not given), the growth inhibition is 31%. `COc1ccc(OC)c(/C=C/NC=O)c1`: the growth inhibition was -12%. Consider `CC(=O)Oc1ccc(-c2ccc(Br)cc2)cc1`, for which the growth inhibition was -2%.

On to `COC(=O)/C(C#N)=C/c1cc(OC)c(O)cc1Br`, for which the growth inhibition is 44%. With `CCC(C1SC(=S)NC1=O)C1SC(=S)NC1=O` (stereo not given), the growth inhibition was 10%. In the case of `CCC(C)c1ccc(O)c(C(C)c2ccccc2)c1` (stereo not given) it was 19%; in that of `C/C(=N\NC(=S)N1CCN(c2ccccc2)CC1)c1nccs1`, 33%; in that of `COc1ccc2c(C(=O)c3ccccc3)c3[n+](cc2c1OC)CCc1cc2c(cc1-3)OCO2`, -4%.

As for `Cc1cccc(C[N+](C)(C)CCCO)c1C`, the growth inhibition is 3%.

Consider `c1ccc(N=C2SC3=NCCN3C2=Nc2ccccc2)cc1`, for which the growth inhibition was 17%. Take `Cc1ccc(SCc2ccccc2Cl)nn1`: the growth inhibition is -8%. In the case of `CCCc1cc(=O)oc2c3c(c4c(c12)OC(C)(C)CC4)O[C@H](C)[C@H](C)C3=O` it was -12%; in that of `CC1(C)COC(c2cccc(C(O)c3ccc(Cl)cc3)c2)=N1` (stereo not given), -23%.

For the molecule `CCOC(=O)c1cc(NC(=O)c2cc(NC(=O)c3cc(NC(=O)c4c(-c5ccccc5)noc4C)cn3C)cn2C)cn1C`, the growth inhibition is 2%. In the case of `O=C(N/N=C/c1ccccc1O)c1ccccc1-n1cccc1` it was 43%. As for `O=C1CN(CCN2CCOCC2)CC(=O)N2Cc3ccccc3CN12`, the growth inhibition was 27%.

As for `CCC[CH2][Sn]([CH2]CCC)([NH]c1ncnc2[nH]cnc12)[NH]c1ncnc2[nH]cnc12`, the growth inhibition was 24%. Turning to `Oc1ccc(Br)cc1C=Nc1c(NC2CCCCC2)oc2ccc(Br)cc12`, the growth inhibition is 11%. As for `Cc1cc2c(C(C)C)c(O)c(O)c3coc(/c1=c1/c(C)cc4c(C(C)C)c(=O)c(=O)c5coc1c45)c32`, the growth inhibition was 25%. `O=C1c2ccccc2C(=O)N1/N=C\c1ccccc1[N+](=O)[O-]`: the growth inhibition is 3%.

With `O[C@H](CNCCS)[C@@H](O)CNCCS`, the growth inhibition is -6%. Consider `C[C@]12CC[C@H](O)CC1=CC[C@@H]1C2CC[C@]2(C)C(=O)N(N)C(=O)CC12` (stereo not given in full), for which the growth inhibition is 16%. Consider `O=C(C(/C=N/C(=S)NCc1ccccc1)=C(/O)c1ccccc1)c1ccccc1`, for which the growth inhibition is 3%. Consider `C=CC1(c2ccc(-c3ccccc3)cc2)OCCO1`, for which the growth inhibition was -4%. As for `C=C1CC(COc2ccc3c(C)cc(=O)oc3c2)(c2ccccc2)OC1=O` (stereo not given), the growth inhibition was 17%. On to `CN(C)CCCNc1c2ccccc2nc2ccc([N+](=O)[O-])cc12`, for which the growth inhibition is 21%. Turning to `CN1CCC(OC(=O)c2ccc3ncccc3c2)CC1`, the growth inhibition is -2%. For the molecule `COc1ccc(/C=C2/C(=O)N(C(=O)c3ccccc3O)N=C2C)cc1OC`, the growth inhibition is 7%. In the case of `CC1([N+](=O)[O-])C(=O)C2(N3CCOCC3)CCCC2C1c1ccccc1` (stereo not given) it was -1%; in that of `COc1ccc(C2=C(Cl)C(=O)N(c3ccc(C)cc3)C(=O)C2(Cl)Cl)cc1`, 24%; in that of `COc1ccnc(-c2cc(OC)cc(/C(N)=N/O)n2)c1`, -2%. In the case of `Nc1ccccc1CCc1ccccc1` it was 2%. In the case of `COC(=O)c1ccc(OCCC(=O)CCl)cc1` it was 3%; in that of `CCCCCCCCCCCCS(=O)(=O)CC(Br)C(=O)c1ccco1` (stereo not given), 67%. As to `FC(F)(F)C(F)(F)C1(F)C(F)(F)C(F)(F)C(F)(F)C(F)(F)C1(F)F`, the growth inhibition was -1%. As to `O=C(O)C(O)C(O)C(O)C(O)CO.[Ag]` (stereo not given), the growth inhibition is 99% (active).
